Results filed as inconclusive are left out. The source made the active and inactive calls. The call rests on the fitted dose curve; in most records, active means well fitted curve in the direction sought with a large enough effect; inconclusive means small, poorly fitted or top-dose-only effect, or another doubt; inactive means no such curve, though single readings can be large; an effect the other way counts as inactive or inconclusive.
Experiments:
[1] = target: Glutathione peroxidase 1 (Homo sapiens) (UniProt P07203); assay: Primary qHTS Assay for Inhibitors of Recombinant Selenoprotein Glutathione Peroxidase 1 (GPX1) (AID 1845191); further: nearly all actives have a fitted effect of over 65% in size
Procedure, shortened: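 GR-coupled assay: compounds preincubated 30 min at room temperature with GPX1, then reaction started with CHP; final 10 nM GPX1, 1 mM GSH, 0.5 mM CHP, 0.5 mM NADPH, 100 nM GR, 0.01% BSA, pH 7.5 Tris buffer. NADPH fluorescence (340/450 nm) read at 0 and 15 min.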

[2] = target: Phospholipid hydroperoxide glutathione peroxidase GPX4 (Homo sapiens) (UniProt P36969); assay: Primary qHTS Assay for Inhibitors of Recombinant Selenoprotein Glutathione Peroxidase 4 (GPX4) (AID 1845192); further: nearly all actives have a fitted effect of over 65% in size
Procedure, shortened: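 GR-coupled assay: recombinant GPX4 preincubated 30 min with compound at room temperature; final 200 nM GPX4, 1 mM GSH, 0.5 mM cumene hydroperoxide, 0.5 mM NADPH, 100 nM GR, 0.01% BSA, pH 7.5 Tris. NADPH fluorescence (340/450 nm) read at 0 and 15 min.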

[3] = target: Luciferin 4-monooxygenase (Photinus pyralis) (UniProt P08659); assay: Primary firefly luciferase (FLuc) qHTS assay for identification of artifact compounds. (AID 1845220); further: nearly all actives have a fitted effect of over 60% in size
Procedure, shortened: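 Titrated compounds were incubated 15 min at RT, protected from light, with luciferin and ATP at 10 uM; reaction started with 10 nM FLuc, luminescence imaged at 5 min, and concentration-response fitted by Hill equation.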

[4] = system: Nanoluciferase (engineered Oplophorus gracilirostris luciferase); assay: Primary Nanoluciferase (NLuc) qHTS assay for identification of artifact compounds. (AID 1845222);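 further: NLuc secreted into diluted conditioned medium of S16 cells; series mostly up to about 54 µM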
Procedure, shortened: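 qHTS format, against NLuc in S16 cell-conditioned medium. Nano-Glo substrate 1:100 was added after 15 min at room temperature. Luminescence was taken after a further 5 min.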

[5] = Primary redox qHTS assay for identification of artifact compounds. (AID 1845223)
Procedure, shortened: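 Amplex Red (25 uM) and HRP (250 mU/mL) in HBSS, with compounds for 15 min, then 250 uM DTT for 30 min, room temperature, dark. Fluorescence 525/598 nm read; normalized to DMSO and 10 uM DA3003; Hill fit.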

Measured: Potency

Chain of Glutathione peroxidase 1 (Homo sapiens) (P07203 whole entry, looked up): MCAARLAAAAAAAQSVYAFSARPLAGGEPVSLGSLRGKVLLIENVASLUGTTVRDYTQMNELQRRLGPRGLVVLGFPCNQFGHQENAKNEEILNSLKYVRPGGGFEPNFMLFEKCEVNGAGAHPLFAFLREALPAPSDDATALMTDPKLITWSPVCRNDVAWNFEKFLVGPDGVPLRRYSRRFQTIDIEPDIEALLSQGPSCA
Chain of Phospholipid hydroperoxide glutathione peroxidase GPX4 (Homo sapiens) (P36969 whole entry, looked up): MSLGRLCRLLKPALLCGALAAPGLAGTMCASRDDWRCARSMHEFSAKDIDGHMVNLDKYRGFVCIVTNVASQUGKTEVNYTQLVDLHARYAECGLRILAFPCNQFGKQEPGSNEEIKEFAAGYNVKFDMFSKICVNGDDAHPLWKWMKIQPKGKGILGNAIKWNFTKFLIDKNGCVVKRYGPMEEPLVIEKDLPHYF

CC(C)=CCc1cc(O[C@@H]2O[C@H](CO[C@@H]3OC[C@](O)(CO)[C@H]3O)[C@@H](O)[C@H](O)[C@H]2O)ccc1O
inactive: all assays above

Nc1nc(COC(=O)c2ccc([N+](=O)[O-])cc2)nc(Nc2ccccc2)n1
inactive: all assays above

COCCCc1sc(-c2ccccc2)nc1C(=O)Nc1ccccc1-c1nc2cc(CN3CCCC3)cnc2s1
inactive: all assays above

COc1cc2c(c(O)c1OC/C=C(\C)CC/C=C(/C)CCC=C(C)C)CN(C(CCC(=O)O)C(=O)O)C2=O (stereo not given)
inactive: all assays above

O=C(C[C@@H]1C(C(=O)O)=CO[C@@H](O[C@@H]2O[C@H](CO)[C@@H](O)[C@H](O)[C@H]2O)/C1=C\CO)OCCc1ccc(O)cc1
inactive: all assays above

CC(=O)c1ccc(O[C@@H]2O[C@H](CO[C@@H]3OC[C@@H](O)[C@H](O)[C@H]3O)[C@@H](O)[C@H](O)[C@H]2O)cc1
inactive: all assays above

O=C(/C=C/c1ccc(O)cc1)OC[C@H]1O[C@H](O[C@@]2(CO)O[C@@H](CO)[C@H](O)[C@H]2O)[C@H](O)[C@@H](O)[C@@H]1O
inactive: all assays above

CC1=CC23[C@H](C=C(C(=O)O)[C@@H]2COC(=O)[C@]3(O)CO)[C@@H]1C (stereo not given in full)
inactive: all assays above

CC1(C)C[C@H](O)C[C@@]2(C)[C@H]1[C@H](O)C=C1COC(=O)[C@@]12O
inactive: all assays above

COc1c(O)cc2c(c1O)C(=O)O[C@H](C)[C@H]2O
inactive: all assays above

OC[C@H]1O[C@@H](OC[C@H]2O[C@@H](OCc3ccccc3)[C@H](O)[C@@H](O)[C@@H]2O)[C@H](O)[C@@H](O)[C@@H]1O
inactive: all assays above

COc1cc(Nc2nc3ccccc3nc2NS(=O)(=O)c2cccc(NC(=O)c3ccc(C)c(OC)c3)c2)cc(OC)c1
inactive: all assays above

C/C(CO)=C1/CCC23COC(C2)C(O)(C(=O)O)CCC13 (stereo not given)
inactive: all assays above

CCC1=C(C)C(=O)C(C)CC12C(=O)CCC2C(=O)O (stereo not given)
inactive: all assays above

COC1OC(OC)C(O)(CCC2(C)C(C)CCC3(C)C2CC(O)C(O)C32CO2)C1O (stereo not given)
inactive: all assays above

CC1CCC2C(C(=O)O)=CC3(O)CC(C)(C)CC123 (stereo not given)
inactive: all assays above

O=C(Nc1cc(-c2ccccc2)nn1-c1ccccc1)c1ccc([N+](=O)[O-])cc1
inactive: all assays above

COc1ccc(/C=C/C(N)=O)cc1OC
inactive: all assays above

C[C@]1(O)CC[C@@H]2C(C(=O)O)=CO[C@@H](O[C@@H]3O[C@H](CO)[C@@H](O)[C@H](O)[C@H]3O)[C@@H]21
inactive: all assays above

COc1c(O[C@@H]2O[C@H](CO)[C@@H](O)[C@H](O)[C@H]2O)c(CCC(=O)O)cc2ccoc12
inactive: all assays above

C=C(C(=O)O)C1CC(OC(=O)CC(C)CC)C2(C)CCCC(=C)C2C1 (stereo not given)
inactive: all assays above

CC/C=C/C(O)C(O)C1=C(C)C(=O)C2(O1)C(=O)NC(OC)(C(=O)c1ccccc1)C2O (stereo not given)
inactive: all assays above

CC1=CC(=O)CC(C)(C)C1/C=C/C(C)OC1OC(COC2OCC(O)C(O)C2O)C(O)C(O)C1O (stereo not given)
inactive: all assays above

C[C@H](/C=C/[C@@]1(O)[C@H](C)CC(=O)CC1(C)C)O[C@@H]1O[C@H](CO[C@@H]2OC[C@@H](O)[C@H](O)[C@H]2O)[C@@H](O)[C@H](O)[C@H]1O
inactive: all assays above

Nc1c(-c2ccccc2)nc(Cl)c2c(O)n[nH]c(=O)c12
inactive: all assays above

Reference: PubChem BioAssay (NCATS)
